Experimental findings from ChEMBL document CHEMBL5606458, “ASAP - ZIKV NS2B-NS3 protease fluorescence single point” (2024) are described below.

The target of the assay is Nonstructural protein 3 (Zika virus) (UniProt A0A024AXB9).
The mark [1] stands for this setting: PRVABC59, Concentration 15.0 uM, Number of replicates 1.0.
[2] abbreviates: PRVABC59, Concentration 50.0 uM, Number of replicates 1.0.

Out of some 2,700 compounds screened, about 160 (5.9%) showed an effect of 50% or more. For the sample, strong results were picked, then their nearest neighbours and some compounds at random.

Sequence of Nonstructural protein 3 (Zika virus) (A0A024AXB9 as listed by the source): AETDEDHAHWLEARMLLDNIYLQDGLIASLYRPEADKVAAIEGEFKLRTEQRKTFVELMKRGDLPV

As usually defined, the inhibition is the change of the read-out against control, counted positive when it falls. For `CCc1cccc2[nH]c(C(=O)N3C[C@H](n4cc(CO)nn4)CCC3(C)C)cc12`, the inhibition (PRVABC59, Concentration 49.5 uM, Number of replicates 2.0, Standard deviation 1.345657751466366 %) is 1.61%; the inhibition (PRVABC59, Concentration 99.01 uM, Number of replicates 2.0, Standard deviation 0.921351350459793 %) was 4.33%; the inhibition (PRVABC59, Concentration 198.0 uM, Number of replicates 2.0, Standard deviation 1.6164058188461652 %) came out at 5.38%.
Regarding `O=C(NCC[C@H](O)c1ccccc1)c1cc(Cl)ccc1NS(=O)(=O)c1ccc(Oc2ccccc2Cl)cc1`, the inhibition under setting [1] worked out at 38.9%.
Take `COc1ccc(S(=O)(=O)N[C@H]2CC[C@H](C(=O)Nc3nc4ccccc4s3)CC2)cc1`: the inhibition was 4.79% (PRVABC59, Concentration 49.5 uM, Number of replicates 2.0, Standard deviation 1.516279405300169 %); 5.82% (PRVABC59, Concentration 99.01 uM, Number of replicates 2.0, Standard deviation 2.0429029287446374 %); 5.18% (PRVABC59, Concentration 198.0 uM, Number of replicates 2.0, Standard deviation 2.7145967477005732 %).
Consider `O=Cc1ccc(N2CCC(C(=O)N3CCC[C@H]3c3cccc(F)c3)CC2)cc1`, for which, under setting [2], the inhibition stood at 24.6%.
In the case of `Cc1cc(CO)c2cccc(NC(=O)C3CCN(C)CC3)c2n1`, the inhibition runs as follows: (PRVABC59, Concentration 49.95 uM, Number of replicates 2.0, Standard deviation 2.9039680698338874 %) 1.89%; (PRVABC59, Concentration 99.9 uM, Number of replicates 2.0, Standard deviation 2.0814932575907883 %) 29.5%.
As to `Cc1cc(CO)c2cccc(NC(=O)CNC3CC3)c2n1`, the inhibition is 17.8% (PRVABC59, Concentration 49.95 uM, Number of replicates 2.0, Standard deviation 1.7513317050958486 %) and 28.9% (PRVABC59, Concentration 99.9 uM, Number of replicates 2.0, Standard deviation 1.7111876748261923 %).
For `Cc1cc(CO)c2cccc(NC(=O)C3CCC(N)CC3)c2n1` (centres undefined), the inhibition (PRVABC59, Concentration 49.95 uM, Number of replicates 2.0, Standard deviation 0.4998117214705663 %) amounted to 93.2% and the inhibition (PRVABC59, Concentration 99.9 uM, Number of replicates 2.0, Standard deviation 0.37327676699721984 %) was 95.4%.
In the case of `Cc1cc(CO)c2cccc(NC(=O)C3CCC(CN)CC3)c2n1` (centres undefined), the inhibition is, setting by setting: (PRVABC59, Concentration 49.95 uM, Number of replicates 2.0, Standard deviation 1.4301713707436838 %) 93.7%; (PRVABC59, Concentration 99.9 uM, Number of replicates 2.0, Standard deviation 0.5018131910126516 %) 92.3%.
Turning to `Cc1cc(CO)c2cccc(NC(=O)C3CNC3)c2n1`, the inhibition (PRVABC59, Concentration 99.9 uM, Number of replicates 2.0, Standard deviation 0.20878200053144555 %) is -2.49%.
For the molecule `Cc1cc(CO)c2cccc(NC(=O)C3CC(N)C3)c2n1` (centres undefined), the inhibition (PRVABC59, Concentration 49.95 uM, Number of replicates 2.0, Standard deviation 0.17303270644971713 %) is 56.1% and the inhibition (PRVABC59, Concentration 99.9 uM, Number of replicates 2.0, Standard deviation 0.6659229038704304 %) came to 84.7%.
Consider `Cc1cc(CO)c2cccc(NC(=O)[C@@H]3CCCC[C@H]3C(=O)O)c2n1`, for which the inhibition reads like this: (PRVABC59, Concentration 49.95 uM, Number of replicates 2.0, Standard deviation 1.6258787445174738 %) 3.41%; (PRVABC59, Concentration 99.9 uM, Number of replicates 2.0, Standard deviation 1.31977157857946 %) 10.8%.
In the case of `Cc1cc(CO)c2cccc(CC(=O)N3CCC(CN)CC3)c2n1`, the inhibition is 25.3% (PRVABC59, Concentration 49.95 uM, Number of replicates 2.0, Standard deviation 0.5547725606279245 %) and 39.1% (PRVABC59, Concentration 99.9 uM, Number of replicates 2.0, Standard deviation 0.00508999060096365 %).
As to `Cc1cc(CO)c2cccc(NC(=O)[C@@H]3C[C@@H](O)CN3)c2n1`, the inhibition (PRVABC59, Concentration 49.95 uM, Number of replicates 2.0, Standard deviation 2.1728568355691875 %) came out at 17% and the inhibition (PRVABC59, Concentration 99.9 uM, Number of replicates 2.0, Standard deviation 5.153634365263829 %) is 23.7%.
Regarding `CCCCCN(CCCCC)C(=O)C1CCN(c2ccc(C=O)cc2)CC1`, under setting [2], the inhibition amounted to 26.1%.
With `O=Cc1ccc(N2CCC(C(=O)Nc3c(F)cc(F)cc3Cl)CC2)cc1`, the inhibition under setting [2] was 23.6%.
For `COc1cc2c(cc1NC(=O)c1cc(Cl)ccc1NS(=O)(=O)c1ccc(Oc3ccccc3Cl)cc1)oc1ccccc12`, the inhibition under setting [1] was 36.2%.
With `O=C(Nc1ncccc1C(F)(F)F)c1cc(Cl)ccc1NS(=O)(=O)c1ccc(Oc2ccccc2Cl)cc1`, under setting [1], the inhibition was 25.1%.
`Cn1cc(NC(=O)c2cccc3ncccc23)cn1`: the inhibition reads like this: (PRVABC59, Concentration 49.5 uM, Number of replicates 2.0, Standard deviation 3.392303236065074 %) -6.29%; (PRVABC59, Concentration 99.01 uM, Number of replicates 2.0, Standard deviation 4.211868261497117 %) -5.3%; (PRVABC59, Concentration 198.0 uM, Number of replicates 2.0, Standard deviation 3.7498965706755105 %) -3.61%.
In the case of `O=Cc1ccc(N2CCC(C(=O)N3CCN(CCOCCO)CC3)CC2)cc1`, under setting [2], the inhibition was found to be 21.2%.
In the case of `COc1ccc([C@H](C)NC(=O)c2cc(Cl)ccc2NS(=O)(=O)c2ccc(Oc3ccccc3Cl)cc2)cc1`, the inhibition under setting [1] turned out to be 35.3%.
For `O=Cc1ccc(N2CCC(C(=O)Nc3ccc(Cl)nc3Cl)CC2)cc1`, under setting [2], the inhibition was determined as 20.5%.
In the case of `c1cnc2c(C3CCN(Cc4ccc5[nH]cnc5c4)CC3)c[nH]c2c1`, the inhibition reads like this: (PRVABC59, Concentration 49.5 uM, Number of replicates 2.0, Standard deviation 2.816135776094685 %) 1.64%; (PRVABC59, Concentration 99.01 uM, Number of replicates 2.0, Standard deviation 1.9941147484327908 %) 7.38%; (PRVABC59, Concentration 198.0 uM, Number of replicates 2.0, Standard deviation 0.19707731493778816 %) 19.3%.
`CC(C)(C)c1ccc(S(=O)(=O)N2CCN(C(=O)c3cc(Cl)ccc3NS(=O)(=O)c3ccc(Oc4ccccc4Cl)cc3)CC2)cc1`: the inhibition under setting [1] was 14.3%.
